# Only some compounds are listed: those with a hit (about 5.4% of all), similar ones and a draw of the others.
# JMJD2C inh: inhibitors of GASC-1 histone demethylase, primary screen, biochemical, fluorescence, DELFIA europium; AID 2099, 2009; inhibition, % at 2.35 µM; GST-JMJD2C(1-420) H3K9me3 demethylation; Lysine-specific demethylase 4C (Homo sapiens), Q9H3R0; 0.069% of 330,000 active;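 active means more than half of a compound's replicate wells show inhibition beyond 50%, single wells judged on their own value; inconclusive means some, but no more than half, of replicates pass 50% inhibition; inactive means no replicate passes 50% inhibition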;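 further: signal counts dimethyl H3K9 product captured on neutravidin plate; 0% = median of DMSO wells and 100% = 0.3 times that DMSO median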
# Target sequence (Q9H3R0 1-420 limits assumed): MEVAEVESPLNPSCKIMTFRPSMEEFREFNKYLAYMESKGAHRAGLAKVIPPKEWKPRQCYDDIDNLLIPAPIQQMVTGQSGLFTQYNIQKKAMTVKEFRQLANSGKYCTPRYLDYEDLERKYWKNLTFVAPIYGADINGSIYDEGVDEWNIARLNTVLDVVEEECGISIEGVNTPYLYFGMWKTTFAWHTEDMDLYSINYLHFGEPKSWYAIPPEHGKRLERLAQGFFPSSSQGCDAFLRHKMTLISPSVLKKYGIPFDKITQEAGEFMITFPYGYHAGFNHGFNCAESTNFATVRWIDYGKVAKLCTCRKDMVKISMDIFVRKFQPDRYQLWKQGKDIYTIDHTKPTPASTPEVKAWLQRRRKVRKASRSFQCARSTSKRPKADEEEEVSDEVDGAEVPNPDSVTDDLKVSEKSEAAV
# ALR inh: inhibitors of human ALR sulfhydryl oxidase, primary screen, biochemical, H2O2 detection, HRP-luminol luminescence, single point. FAD-linked sulfhydryl oxidase ALR (Homo sapiens), P55789. purified ALR, DTT oxidation. inhibition, % (concentration not given with the values). 3.8% of 290,000 active;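 active means mean replicate inhibition above about 79%, with every replicate also reaching it, limit read from the data; inconclusive means only one of the two criteria met; inactive means mean below limit and not every replicate reaching it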
# Target sequence (P55789 whole entry, looked up): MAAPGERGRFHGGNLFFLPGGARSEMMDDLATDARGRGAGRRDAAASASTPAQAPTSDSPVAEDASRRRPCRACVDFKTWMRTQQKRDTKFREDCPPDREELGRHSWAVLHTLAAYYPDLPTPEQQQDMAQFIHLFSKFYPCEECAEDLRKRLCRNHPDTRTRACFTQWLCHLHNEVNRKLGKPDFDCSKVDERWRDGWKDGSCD
# SMARCA2 act: SMARCA2 (BRM) function activators, primary screen, cell-based, luminescence, high throughput; activation, % at 9.1 µM; 1% of 370,000 active; MG213 cells, MMTV-luciferase reporter, dexamethasone, overnight; in the data active means activation above about 7.8%;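 further: 0% = vehicle wells and 100% = reference activator wells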
# MIN6 prolif: inducers of MIN6 beta-cell proliferation, primary screen, ATP luminescence, uHTS; MIN6 cells proliferation, ATPlite luminescence, 48 h; cells starved in 0.2% serum; 100% = growth in 10% serum; proliferation, % at 10 µM; 0.29% of 330,000 active;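 active means compounds whose signal lies at least 3.5 SD above the mean of all wells on their plate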;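 further: 0% = DMSO-treated cells in low-serum medium and 100% = 10% serum control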
# Exocytosis inh: LAMP-1 surface exposure blockers, TALL-104 cells – cell-based, flow cytometry, MLPCN library, primary screen | TALL-104 LAMP-1 surface exposure; cells stimulated with thapsigargin and PMA | inhibition, % at 10 µM | 0.66% of 360,000 active | AID 651702, 2012;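 active means inhibition above about 55%, limit read from the data; inconclusive means no clear call, values can overlap the other calls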
# PfM18AAP inh: PfM18AAP inhibitors, malaria aminopeptidase, primary screen, biochemical, QFRET, recombinant enzyme; M18 aspartyl aminopeptidase (Plasmodium falciparum 3D7); H-Glu-NHMec fluorogenic cleavage; inhibition, % at 7.35 µM; 1.2% of 290,000 active; AID 1822, 2009;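 active means inhibition above the campaign mean inhibition over all tested compounds plus 3 SD, cut at about 28% in these data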;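 further: 0% = plate median of test compound wells and 100% = 2 mM ZnCl2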
# Exocytosis CP01: inhibitors of lytic granule exocytosis, confirmation, TALL-104 cells, flow cytometry, Cherry Pick01. AID 651954, 2012. inhibition, % at 10 µM. LAMP-1 externalization; stimulated with PMA plus thapsigargin. 11% of 1,500 active. shares compounds with Exocytosis inh; in the data active means inhibition above about 60%;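 further: 0% = stimulated vehicle wells and 100% = unstimulated wells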
# SMARCA2 conf: SMARCA2 (BRM) function activators, confirmation, cell-based, luminescence, triplicate. MG213 cells, MMTV-luciferase with dexamethasone, overnight; MG213 cells expressing E1A, Rb sequestered; DMSO wells 0%, reference activator 100%. 30% of 3,500 active. AID 652260, 2013. activation, % at 9.1 µM. shares compounds with SMARCA2 act;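 active means activation above its plate's cutoff, the mean activation of tested wells plus 3 SD, cut at about 7.9% in these data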
# GAL4-VP16 Luc: GAL4-VP16 luciferase reporter activation, counter-screen for SMARCA2 (BRM) activator project, cell-based, pG5luc, luminescence, high throughput; activation, % at 9.1 µM; HEK293 GAL4-VP16 pG5luc reporter; scaled: DMSO wells 0%, SAHA wells 100%; shares compounds with SMARCA2 act; 41% of 3,500 active;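 active means activation above the solvent-only control well mean plus 3 SD, averaged across control plates, cut at about 5.2% in these data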
# An asterisk follows results filed as active; i = inactive; ? = inconclusive; / = no result given.
SMILES,JMJD2C inh,ALR inh,SMARCA2 act,MIN6 prolif,Exocytosis inh,PfM18AAP inh,SMARCA2 conf,GAL4-VP16 Luc,others
CC1=C(C)CN2CC(C#N)=C(N)C2C1 (stereo not given),/,/,/,/,14,/,/,/,
COc1ccc(Cn2c(N)c(C(=O)NCc3ccco3)c3nc4ccccc4nc32)cc1,4,-1,4,-6,59*,12,/,/,Exocytosis CP01=18
CC1CCCN(CC(=O)c2ccc(Cl)c(Cl)c2)C1 (stereo not given),8,1,-1,-2,-6,3,/,/,
Clc1ccc(N2CCN(Cc3ccccc3Cl)CC2)cc1,-7,16,8.2*,-2,-2,0,1,1,
Fc1cccc(F)c1-c1nc(-c2ccc(Cl)cc2)no1,2,-6,8.2*,1,-2,-4,13*,3,
CN(C)P(=O)(C(Cl)=C(N1CCCCC1)N1CCCCC1)N(C)C,-2,98*,19*,-3,-2,1,39*,-2,
O=C(NCP(=O)(Oc1ccccc1)Oc1ccccc1)OCc1ccccc1,/,/,0,/,5,/,/,/,
O=c1[nH]c(=S)[nH]c(O)c1N=Nc1ccc(S(=O)(=O)N2CCc3ccccc32)cc1,4,1,14*,-5,14,6,11*,-1,
O=c1[nH]c2ccccc2n1C1CCN(C(CCc2ccccc2)c2nnnn2-c2ccc3c(c2)OCCO3)CC1 (stereo not given),/,/,-6,/,1,/,/,/,
CCOC(=O)[C@]12Cc3cc(C)ccc3[C@H]1N(C(C)C)C(=O)c1ccccc12,/,/,-4,/,16,/,/,/,
Cc1cc2c(cc1C)NP(=S)(c1ccccc1)N2,/,/,9.3*,/,-4,/,6,8.3*,
Fc1ccccc1CN1CCN(c2ccc(Cl)cc2)CC1,-4,10,-1,-1,-7,6,/,/,
O=C(c1ccccc1F)N1CCC2(CC1)OCCO2,-1,1,-2,1,-15,-1,/,/,
Cc1ccccc1NC(=S)NC(NC(=O)CF)C(Cl)(Cl)Cl (stereo not given),4,-5,9.2*,-2,4,-1,3,-1,
CCOC(=O)[C@]12Cc3cc(C)ccc3[C@H]1N(C1CCCCC1)C(=O)c1cc(OC)ccc12,/,/,-8,/,84*,/,/,/,Exocytosis CP01=4
Cc1cccc(C)c1-n1nnnc1C(CCc1ccccc1)N1CCC(n2c(=O)[nH]c3ccccc32)CC1 (stereo not given),/,/,-3,/,91*,/,/,/,Exocytosis CP01=95*
O=c1[nH]c(=S)[nH]c(O)c1N=Nc1ccc(SC(F)F)cc1,-3,98*,11*,-4,-1,14,12*,10.0*,
COC(=O)C1=C(c2cccc(OCc3ccccc3)c2)C[C@@H]2CC[C@H]1N2C(=O)NCCCOC(C)C,-5,-6,-2,-3,98*,/,/,/,Exocytosis CP01=-4
Fc1cccc(-c2ccc3c(c2)CNCc2cnnn2-3)c1,/,/,0,/,-1,/,/,/,
CCOC(=O)[C@]12Cc3ccccc3[C@H]1N(C)C(=O)c1cc(OC)ccc12,/,/,-3,/,-7,/,/,/,
CCOC(=O)[C@]12Cc3ccccc3[C@H]1N(CCC(=O)OC)C(=O)c1ccccc12,/,/,-6,/,0,/,/,/,
NC(Cc1ccccc1)c1csc(Nc2ccccn2)n1 (stereo not given),/,/,13*,/,0,/,8.2*,0,
COc1cc2c(cc1OC)-c1c(OC)c(OC)cc3c1C(C2)N(C)CC3 (stereo not given),?,-9,3,-6,7,18,/,/,
CCCCn1nnnc1C(CCSC)N1CCC(n2c(=O)[nH]c3ccccc32)CC1 (stereo not given),/,/,-3,/,2,/,/,/,
CCCCCCC(=O)N/N=C/c1c(O)n(CCc2ccccc2)c(=O)[nH]c1=O,/,-12,8.7*,-3,7,4,0,0,
SMILES,JMJD2C inh,ALR inh,SMARCA2 act,MIN6 prolif,Exocytosis inh,PfM18AAP inh,SMARCA2 conf,GAL4-VP16 Luc,others
CN/C=C(/Cl)P(=O)(OC(C)C)OC(C)C,/,-1,8.0*,2,-4,/,4,-1,
CCCCCN1C(=O)c2ccccc2[C@@]2(C(=O)OCC)Cc3cc(OC)ccc3[C@@H]12,/,/,-6,/,12,/,/,/,
Cc1ccccc1CN1Cc2cnnn2-c2ccccc2C1C#N (stereo not given),/,/,9.2*,/,11,/,-9,-1,
O=C(c1cc(S(=O)(=O)N2CCCCC2)ccc1F)N1CCC2(CC1)OCCO2,0,2,8.1*,2,-1,4,-5,0,
Nc1c(C(=O)NCc2ccco2)c2nc3ccccc3nc2n1Cc1ccccc1,-9,2,0,-6,22,15,/,/,
COC(=O)C(O)(c1ccc(NC(=O)NC2CCCCC2)cc1)C(F)(F)F (stereo not given),-2,9,10*,0,1,2,8,5.2*,
COc1ccc(-n2c(/C=C/c3ccc(O)c(OC)c3)nc3ccccc3c2=O)cc1,-27,12,-3,-2,58*,-13,/,/,Exocytosis CP01=-4
CCOC(=O)[C@]12Cc3cc(C)ccc3[C@H]1N(CCC(=O)OC)C(=O)c1cc(OC)ccc12,/,/,-5,/,37,/,/,/,
COc1ccc(NC(=S)NC(NC(=O)CF)C(Cl)(Cl)Cl)c([N+](=O)[O-])c1 (stereo not given),22,-3,-1,0,-2,-10,/,/,
CNCC[C@@H](Oc1ccc(C(F)(F)F)cc1)c1ccccc1,-13,-12,1,-7,6,/,/,/,
COc1ccc(NC(=S)N2Cc3ccccc3-n3nncc3C2)c(OC)c1,/,/,-6,/,-15,/,/,/,
COc1cc2c(cc1OC)-c1c3c(cc4c1[C@@H](C2)N(C)CC4)OCO3,-6,-38,11*,-7,-1,8,15*,2,
CCOC(=O)[C@]12Cc3cc(OC)ccc3[C@H]1N(C1CCCCC1)C(=O)c1cc(OC)ccc12,/,/,-7,/,64*,/,/,/,Exocytosis CP01=0
CC1CCN(CC(=O)c2ccc3c(c2)OCCO3)CC1,i,29,8.0*,0,-1,6,7,9.6*,
COC(=O)C1=C(c2ccc(OCc3ccccc3)c(F)c2)C[C@@H]2CC[C@H]1N2C,/,/,-4,/,5,/,/,/,

# High-throughput results: PubChem BioAssay, several laboratories
